From PubChem BioAssay AID489018 (Southern Research Specialized Biocontainment Screening …, 2010)
About 350 (15%) of roughly 2,300 compounds were called active. Not all results are given here. Measured potencies and affinities stand elsewhere. Values without a mark were called inactive. No rule for the calls is given here.

Test: HepG2 cell cytotoxicity, dose response, cytotoxicity control for non-replicating M. tuberculosis project (AID 489018);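 also: HepG2 human liver cells; 100% = vehicle-treated cells and 0% = background signal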
Conditions: series mostly up to 20 µM; viability: at the top concentration

SMILES	viability
Cn1cccc1/C=N\NC(=O)C1COc2ccccc2O1 (stereo not given)	89.8%
O=C(C/C=N\OCc1ccc([N+](=O)[O-])cc1)Nc1ccc(Cl)cc1	91.9%
O=C(NCC(c1cccs1)N1CCOCC1)c1cc([N+](=O)[O-])cc([N+](=O)[O-])c1 (stereo not given)	97.6%
OC(CNCCc1ccc(C(F)(F)F)cc1)COc1cccc2ccccc12 (stereo not given)	97.7% [at 5 µM]
OC(CNCCc1ccc(C(F)(F)F)cc1)COc1ccc2ccccc2c1 (stereo not given)	96.9% [at 5 µM]
Cn1ccsc1=NC(=O)c1ccccc1F	103%
CCc1ccc(C(=O)COC(=O)c2ccc(Cl)nc2)cc1	98.2%
Cc1cccc(NC(=O)COc2ccc(Br)cc2)n1	107%
Cc1nc([N+](=O)[O-])c(Br)n1CC(=O)c1ccccc1	96.7%
c1ccc(-c2nc3ccccn3c2NC2CCCC2)nc1	89.2% [at 5 µM]
O=C(N/N=C/C=C/c1ccccc1)c1ccncc1	106%
O=C(Nc1ccccn1)c1ccc(C(=O)c2ccccc2)cc1	93.6%
CC(C)(C)NCc1cc(Br)ccc1OCc1cccs1	70.4%
CC(C)CCCn1c(O)c(/C=C2/C=CC=N2)c(=O)[nH]c1=O	107%
CC1=C(C)/C(=N\OS(=O)(=O)c2ccccc2)C=CC1=O	95.9%
CN(CC(=O)Nc1ccc(C#N)cc1)Cc1ccc(Cl)c(Cl)c1	106%
Cc1ccccc1-c1cc2c(nn1)-c1ccccc1C2=O	99.2%
Nc1ccc2c(c1)oc1ccccc12	113%
COc1cc(OC)cc(-c2nc3ccccc3c(=O)o2)c1	94.9%
O=C(COC(=O)c1ccccc1)NC12CC3CC(CC(C3)C1)C2	100%
O=C(CC(=O)c1ccccc1O)c1cccc(F)c1	90.6%
O=C(O)c1ccc(NS(=O)(=O)/C=C/c2ccccc2)cc1O	101%
CCn1c(NC(=O)C2CCCCC2)nc2ccccc21	103% [at 5 µM]

SMILES	viability
Cc1cc(NC(=O)COc2ccccc2)ccc1Cl	89.3%
O=c1cc(C(F)(F)F)[nH]c2c(C(F)(F)F)cccc12	87.7%
CCc1nonc1NC(=O)COc1ccc(Cl)c(C)c1	105%
CCOC(=O)Nc1ccc2c(c1)N(C(=O)CCN1CCOCC1)c1ccccc1S2=O (stereo not given)	100%
CCOC(=O)Nc1cccc(OCC(=O)Nc2ccccc2OC)c1	114%
O=C(Nc1nc2ccccc2[nH]1)c1cccc(Cl)c1	88.9%
O=C(Nc1nc2ccccc2[nH]1)c1ccc(F)cc1	82.1%
CN1CCC(O)(c2ccc(Cl)cc2)C(C(=O)c2ccc(Cl)cc2)C1 (stereo not given)	98.3%
CC(C)c1ccc(OCC(=O)NCc2ccccc2)cc1	96.2%
O=C(COc1ccc(Cl)cc1)Nc1ccccc1Cl	105% [at 5 µM]
Cc1ccc(C)c(-c2nnc(NC(=O)C3=COCCO3)o2)c1	94.1%
O=C(NCCc1c[nH]c2ccccc12)c1cc2ccccc2oc1=O	96.5%
COc1ccccc1N1CCN(C(=O)c2ccc([N+](=O)[O-])s2)CC1	107% [at 5 µM]
Fc1ccc(-c2nn(-c3ccccc3)cc2CNCc2ccccc2)cc1	71.3%
Cc1ccc(-n2cc(CNCCn3nc(C)cc3C)c(-c3ccc(F)cc3)n2)cc1	76.2%
Cc1cc(Br)ccc1OCC(=O)NNC(=O)C(=O)Nc1ccccc1	109%
O=C(CCN1C(=O)/C(=C/c2ccccc2Cl)SC1=S)N1CCCC1	102% [at 5 µM]
COc1cccc(OCc2nnc(-c3cccs3)o2)c1	96.8%
Cc1ccc(Oc2c(C(N)=O)cc([N+](=O)[O-])cc2[N+](=O)[O-])cc1	95.9% [at 5 µM]
Cc1csc(=Nc2cccnc2)n1CC1CCCCC1	89.3%
CCOC(=O)c1csc(COc2ccc(OC)cc2)n1	103%
COc1ccc(O)c(C(=O)CC(=O)c2ccc(F)cc2)c1	97%
Cc1ccc(NC(=O)C2=C(c3ccccc3)S(=O)(=O)CCS2(=O)=O)cc1	104% [at 5 µM]

SMILES	viability
CCOC(=O)C1CCCN(Cc2ccc(OCc3ccccc3)cc2)C1 (stereo not given)	100%
CCOC(=O)C1CCN(Cc2ccc(-c3ccccc3)cc2)CC1	103%
Cc1ccc(C(=O)OCC(=O)N2CCCCCC2)c(O)c1	104%
CCCCC1CCC(C(=O)Nc2ccc(S(=O)(=O)Nc3nccs3)cc2)CC1 (stereo not given)	97.8%
Cc1ccc(C(=O)N/N=C/c2cccc3ccccc23)cn1	98%
Cc1nn(C)cc1/C=N/NC(=O)c1sc2ccccc2c1Cl	83%
CC(C)c1nnc(NC(=O)c2cc3cc(Br)ccc3oc2=O)s1	93.2%
O=C(OCc1ccc([N+](=O)[O-])cc1)c1ccc2ccccc2n1	94.9%
CN(C)CC/C=C1\c2cc(Cl)ccc2Sc2cc(F)c(F)cc21	112% [at 5 µM]
O=C(CN1CCN(c2ccc([N+](=O)[O-])cc2)CC1)Nc1ccccn1	77.3%
C/C(=N\NC(=O)c1cc([N+](=O)[O-])cc([N+](=O)[O-])c1)c1ccco1	96%
COc1ccc(CN=C(C#N)C2=C(O)c3ccccc3C2=O)cc1	88.4%
N/C(=N\OC(=O)c1cccc(Br)c1)c1ccc([N+](=O)[O-])cc1	97.3%
O=c1c2cc(Cl)ccc2nc(-c2ccc([N+](=O)[O-])cc2)n1O	78.1%
O=c1c2c([N+](=O)[O-])cc([N+](=O)[O-])cc2sn1-c1ccc(Br)cc1	105%
CCOC(=O)COn1c(-c2cccc(Cl)c2)nc2ccc([N+](=O)[O-])cc21	89.2%
O=C(NCc1cccs1)c1cc(-c2ccc(O)cc2)on1	88.8%
CC(C)(C)NC(=O)COC(=O)c1snc(C(=O)NC2CCCCC2)c1N	74.4%
COc1ccc([N+](=O)[O-])c(S(=O)(=O)c2ccc(Cl)cc2)n1	70.5%
CCS(=O)(=O)c1c([N+](=O)[O-])ncn1C	92.7% [at 5 µM]
CCOC(=O)c1c(C)nc2cc(C)ccn12	94.2%
CCOc1ccc(C(=O)N/N=C/c2cccc3cccnc23)cc1	97.7% [at 5 µM]
CCOc1ccc(C(=O)N/N=C(/C)C2C(=O)c3ccccc3C2=O)cc1	92.2%

SMILES	viability
CCc1ccc(/C=N/NC(=O)c2ccccn2)cc1	103% [at 5 µM]
COC(=O)c1ccc(COC(=O)c2ccccn2)cc1	105%
O=C1NC(=O)N(Cc2ccc(F)cc2)C(=O)/C1=C\c1ccc([N+](=O)[O-])s1	102%
O=C(OCc1nnc(-c2ccccc2)o1)c1ccc(Br)o1	106%
Cc1ccccc1-n1c(C)cc(/C=N/NC(=O)c2ccncc2)c1C	92.9%
CC(C)Cn1c([N+](=O)[O-])nc2c1c(=O)[nH]c(=O)n2C	103%
CN1CCC(O)(c2cccs2)C(C(=O)c2cccs2)C1 (stereo not given)	113%
COc1ccc(C(C#N)=C2C=CC(=NO)C=C2)cc1	87.4%
CC/C(=C\C=C\[C@@H]1C=C[C@@H]2CCC[C@H]2[C@@H]1C(=O)c1ccc[nH]1)[C@@H]1O[C@@H]([C@@H](C)C(=O)O)CC[C@@H]1C	87%
CCOc1cc(-c2sc(Nc3cc(C)ccc3OC)n[n+]2-c2ccccc2)ccc1OC	100%
O=C(COc1ccc(Br)cc1)Nc1ccc([N+](=O)[O-])cn1	101%
CC(=O)Nc1ccc(NC(=O)c2cc([N+](=O)[O-])cc([N+](=O)[O-])c2)cc1	82.4%
O=C1/C(=C/C=C/c2ccccc2)Oc2c1ccc(O)c2CN1CCN(CCO)CC1	105%
CC(Oc1ccc2ccccc2c1)C(=O)NNC(=S)NC(=O)c1ccco1 (stereo not given)	112% [at 5 µM]
CCCOc1ccc(C(=O)NNC(=S)NC(=O)c2cccs2)cc1	74.2% [at 5 µM]
CCCOC(=O)c1ccc(NC(=O)c2ccc(Br)o2)cc1	104%
CCCc1cc(=O)n2[nH]c(C)c(-c3ccccc3)c2n1	105%
Clc1cccc(-c2ccc(CNCc3ccccn3)o2)c1	111% [at 5 µM]
Cc1cc(C)nc(-n2nc(C)cc2Nc2ccccc2)n1	89% [at 5 µM]
COc1cc(N=c2ssnc2Cl)cc(OC)c1OC	109%
CCN(CC)c1ccc(-c2sc(Nc3ccccc3)n[n+]2-c2ccc(F)cc2)cc1	81%
Cc1nn(-c2ccccc2)nc1C(=O)c1c(C)[nH]n(-c2ccccc2)c1=O	101%
O=C(Nc1ncc(Cc2ccccc2Cl)s1)C1=NCCN1	85.5%

SMILES	viability
O=C(NC1CCCCC1)c1nc2c(nnn2Cc2ccccc2Cl)c(=O)[nH]1	90.9%
CCOC(=O)N1CCC(N2CCCC(C(=O)c3ccc4cc(OC)ccc4c3)C2)CC1 (stereo not given)	81.3%
CNC(C)C#Cc1ccc2oc3cc(C)c(C)cc3c(=O)c2c1 (stereo not given)	81.7%
CCCCOC(=O)c1ccc(NC(=O)c2nn(C)cc2Br)cc1	92.6%
O=S1(=O)N=C(N/N=C/C=C/c2ccccc2)c2ccccc21	109% [at 5 µM]
Cc1ccc(/C=C2\SC(=S)N(C3CCS(=O)(=O)C3)C2=O)o1 (stereo not given)	99.9%
CC(C)c1nnc(NC(=O)c2c(O)c3cccc4c3n(c2=O)CCC4)s1	97.2% [at 5 µM]
O=C(NNC(=O)c1ccccc1F)c1ccc(-c2ccc(Cl)cc2)o1	104% [at 5 µM]
COC(=O)c1cn(NC(=O)c2cnccn2)c(=O)c2ccccc12	75.4%
CCOC(=O)c1cc(-c2c(Cl)cccc2Cl)no1	107%
Cn1cnc([N+](=O)[O-])c1Sc1ccc([N+](=O)[O-])cc1	106% [at 5 µM]
Fc1ccc(-c2ccc(CNCc3ccccn3)o2)cc1Cl	109%
Clc1ccc(-c2ccc(CNCc3ccccn3)o2)cc1	96.1%
CCOC(=O)c1cc(COc2cc(Cl)cc(Cl)c2)on1	96.5%
Cc1cccc(OCC(=O)NNC(=O)c2cc3ccccc3oc2=O)c1	111%
O=C(COc1ccc2ccccc2c1)N/N=C/c1ccccn1	94.8%
Cc1cc(C)n2[nH]c(=O)c(N=Nc3cccc(Cl)c3)c2n1	99.3% [at 5 µM]
CN=C1S/C(=C\c2ccc(OCC(=O)OC)c(OC)c2)C(=O)N1C	94%
COc1cccc(OCCNC(=O)c2cc([N+](=O)[O-])cc([N+](=O)[O-])c2)c1	102%
Cc1n[nH]c(C)c1CCOc1ccc(C(C)C)cc1	77.2%
CC(C)c1ccc(OCC(=O)NNC(=O)c2cnccn2)cc1	97.1%
O=C1Nc2ccccc2/C1=C/C(=O)c1cccs1	103%
O=C(COC(=O)c1ccc(O)cc1O)c1ccc2c(c1)OCO2	104% [at 5 µM]
